Drawing on PubChem BioAssay (EPA / NIEHS), this text covers outcome for 30 compounds.

Records with an inconclusive call do not appear. The source made the active and inactive calls. Rule for the calls: active = hit-call score of the fitted dose curve at least 0.9, where 1 is the maximum; inconclusive = response in the unintended direction; inactive = score below 0.9.

Read-out in the assay: organic anion transporter (SLCO1B1), SLCO1B1 (gene 10599)
In words: CLD_SLCO1B1_24hr: CellzDirect (CLD) Gene Expression Assay for organic anion transporter (SLCO1B1) at 24 hours (AID 2283690). On the procedure: CLD_24hr is a cell-based, multiplexed-readout assay that uses hepatocyte, a human liver primary cell, with measurements taken at 24 hours after chemical dosing in a 96-well plate.CLD_SLCO1B1_24hr is one of 16 assay component(s) measured or calculated from the CLD_24hr assay. It is designed to make measurements of mRNA induction, a form of inducible reporter, as detected with chemiluminescence signals by Quantitative Nuclease Protection Assay (qNPA) technology.Data from the assay component CLD_SLCO1B1_24hr was analyzed at the endpoint, CLD_SLCO1B1_24hr, in the positive analysis fitting direction relative to DMSO as the negative control and baseline of activity. Using a type of inducible reporter, gain-of-signal activity can be used to understand changes in the reporter gene as they relate to the gene SLCO1B1. Furthermore, this assay endpoint can be referred to as a primary readout. To generalize the intended target to other relatable targets, this assay endpoint is annotated to the transporter intended target family, where subfamily is organic anion transporter.
Human hepatocyte cultures were treated daily for two consecutive days with fresh dosing solutions containing appropriate concentrations of the 320 ToxCast chemicals (chemical identities were blinded to CellzDirect and other ToxCast collaborators), vehicle control (0.2% DMSO), and positive control inducers as summarized in Table 1. Due to the large number of treatment groups and chemicals examined, the ToxCast chemicals were divided into two groups (spanning two independent cultures of hepatocytes from separate donor preparations (Hu778: ToxCast plates 1 and 2; Hu776: ToxCast plates 3 and 4). Each preparation of human hepatocyte cultures was treated with respective vehicle control, medium only control, set of six positive controls/reference chemicals for the five hepatic receptor pathways, and a subset of eight of the ToxCast chemicals (indoxacarb, pyrithiobac-sodium, norflurazon, cyhalofop-butyl, methomyl, thiram, acetochlor, and propiconazole). These replicate data, coupled with internal replicates designed within the blinded ToxCast chemical library, provided additional data to evaluate interindividual differences between hepatocyte preparations and their potential impact on chemical profiles.Cell morphology and integrity were evaluated using phase-contrast microscopy as an indicator of hepatocyte cell health (Tyson & Green, 1987). Cultures for each treatment group (i.e., media, vehicle [0.2% DMSO], positive control inducers [multiple concentrations], and the ToxCast chemicals [multiple concentrations]) were observed and cell morphology was assessed relative to vehicle control cultures at each harvest time point (0, 6, 24, or 48 h). […] Images were evaluated at the conclusion of the study to assess changes in cell integrity and account for the effects of chemical exposure on uncharacteristic changes in concentration-dependent gene expression profiles. The results from these determinations of apparent cytotoxicity were annotated (yes/no) alongside the corresponding qNPA data for reference.At the conclusion of each treatment period, hepatocyte cultures (96-well) were washed with 1 volume of HBSS, lysed by addition of 25 ul ArrayPlate lysis buffer (HTG, Tucson, AZ), and 70 ul/well of Denaturation Oil, denatured by incubation at 95C for 10 min, and frozen at approximately -70C until analysis by nuclease protection assay (qNPA) (Roberts et al., 2007). For qNPA analysis, cell lysates were thawed at 50C for approximately 30 min, qNPA probes were added, and samples were incubated at 95C for 10 min to begin the detection process by denaturing the target RNA, dissociating the duplexes and secondary structure hybridization. At the conclusion of the hybridization period, S1 nuclease reagent was added to each sample to digest all nonprotected nucleotides at 50C for 60-90 min. […]
For `COCC(=O)N(c1c(C)cccc1C)C(C)C(=O)OC` (stereo not given), the call was inactive.

As to `CC(C)Oc1cccc(NC(=O)c2ccccc2C(F)(F)F)c1`, the result was inactive.

In the case of `CNC(=O)N(C)c1nnc(C(C)(C)C)s1`, the compound was called inactive.

In the case of `Cc1c(COC(=O)[C@@H]2[C@H](/C=C(\Cl)C(F)(F)F)C2(C)C)cccc1-c1ccccc1`, the outcome was inactive.

On to `CCOP(=O)(OCC)Oc1nc(Cl)c(Cl)cc1Cl`, for which the result was inactive.

Turning to `Cc1ccc(N=CN(C)C=Nc2ccc(C)cc2C)c(C)c1`, the result was inactive.

`CN=C=S`: the result was inactive.

On to `CO/N=C(/C1=NOCCO1)c1ccccc1Oc1ncnc(Oc2ccccc2Cl)c1F`, for which the result was inactive.

In the case of `COP(=O)(OC)O/C(C)=C/C(=O)N(C)C`, the result was inactive.

Consider `O=C1C2CC=CCC2C(=O)N1SC(Cl)(Cl)Cl` (stereo not given), for which the compound was called inactive.

`Nc1c(Cl)c(F)nc(OCC(=O)O)c1Cl`: the call was inactive.

Turning to `CC1(C)CON(Cc2ccccc2Cl)C1=O`, the result was inactive.

Consider `CSC(=O)c1c(C(F)F)nc(C(F)(F)F)c(C(=O)SC)c1CC(C)C`, for which the call was inactive.

With `CS(=O)(=O)c1cc(C(F)(F)F)ccc1C(=O)c1cnoc1C1CC1`, the compound was called inactive.

For the compound `N#Cc1c(Cl)cccc1Cl`, the call was inactive.

As for `CCCC(=NOCC)C1=C(O)CC(CC(C)SCC)CC1=O` (stereo not given), the compound was classed as inactive.

For the compound `CCNC(=O)NC(=O)C(C#N)=NOC`, the result was inactive.

Turning to `O=C(O)c1c(Cl)ccc2cc(Cl)cnc12`, the compound was called inactive.

On to `CC(C)=CC1C(C(=O)OCc2coc(Cc3ccccc3)c2)C1(C)C` (stereo not given), for which the result was inactive.

Regarding `COP(=S)(OC)Oc1ccc([N+](=O)[O-])c(C)c1`, the compound was called inactive.

Consider `COCC(C)N(C(=O)CCl)c1c(C)csc1C` (stereo not given), for which the compound was called inactive.

Turning to `O=c1n(Cl)c(=O)n(Cl)c(=O)n1Cl`, the call was inactive.

`CC(C)N1C(=O)N(c2ccccc2)CSC1=NC(C)(C)C`: the call was inactive.

`Cc1cnc(C2=NC(C)(C(C)C)C(=O)N2)c(C(=O)O)c1` (stereo not given): the compound was classed as inactive.

Take `CCCCC(C#N)(Cn1cncn1)c1ccc(Cl)cc1` (stereo not given): the result was inactive.

In the case of `CCCN(CC)CC1COC2(CCC(C(C)(C)C)CC2)O1` (stereo not given), the outcome was inactive.

For the compound `Clc1nc(Cl)nc(Nc2ccccc2Cl)n1`, the result was inactive.

As for `Clc1cccc(C(Cl)(Cl)Cl)n1`, the call was inactive.

Regarding `COC(=O)NS(=O)(=O)c1ccc(N)cc1`, the compound was classed as inactive.

As to `OC(c1ccc(Cl)cc1)(c1ccc(Cl)cc1)C(Cl)(Cl)Cl`, the outcome was inactive.
